Molecules are shown by their SMILES. Values joined by “and” are separate entries in the source; they are usually repeats but may differ in a detail not shown here. Equal values may be shown once. Results filed as inconclusive are left out. Active and inactive are the calls of the source. Unless noted, calls follow the shape of the dose curve; as a rule, active = well fitted curve in the direction sought with a large enough effect in the repeat runs; inconclusive = weak or mixed curves; inactive = no such curve, though single readings can be large; an effect the other way counts as inactive or inconclusive.

Assay [1] is described as follows: qHTS assay to identify aromatase inhibitors - cell viability counter screen (AID 743084).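 Also: cells stimulated with testosterone during compound exposure; nearly all actives have a fitted effect of over 55% in size.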 Also: potency is read from the fitted curve at half-maximal effect.
A short description of assay [2]: qHTS assay to identify small molecule that activate the aryl hydrocarbon receptor (AhR) signaling pathway - cell viability counter screen (AID 743086).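 Also: HepG2 liver cells carrying the AhR DRE luciferase reporter; series mostly up to about 70 µM; nearly all actives have a fitted effect of over 45% in size.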 In short, it runs like this: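 HepG2-AhR-luc (HG2L7.5c1) cells, 4000/well, treated 24 h at 37 C with compound; viability measured as CellTiter-Fluor fluorescence after 30 min in the same wells as the luciferase read.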

The target in assay [3] is Peroxisome proliferator-activated receptor gamma (Homo sapiens) (UniProt P37231). As to the kind of experiment: qHTS assay to identify small molecule antagonists of the peroxisome proliferator-activated receptor gamma (PPARg) signaling pathway (AID 743191; calls by dose curve; also: series mostly up to about 63 µM; nearly all actives have a fitted effect of over 30% in size). In short, it runs like this:
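GeneBLAzer PPARg UAS-bla HEK293H cells, 5 h post-plating, exposed to compounds 17 h at 37C. LiveBLAzer B/G FRET substrate added for 1 h at room temperature; beta-lactamase reporter read by fluorescence intensity.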

The nature of assay [4]: qHTS assay to identify small molecule antagonists of the peroxisome proliferator-activated receptor gamma (PPARg) signaling pathway - cell viability counter screen (AID 743194). Also: nearly all actives have a fitted effect of over 55% in size. Also: potency is read from the fitted curve at half-maximal effect. The conditions noted are these: Potency: co-treated with 50 nM rosiglitazone. In short, it runs like this:
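Cytotoxicity counter screen in PPARg-bla HEK293H cells, same wells as reporter assay. Compounds plus 50 nM rosiglitazone (final) for 17 h at 37 C, then viability read by CellTiter-Glo luminescence.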

A short description of assay [5]: qHTS assay for small molecule agonists of the antioxidant response element (ARE) signaling pathway (AID 743202; active = well fitted activation curve with a large enough effect in the signal ratio in the repeat runs, not every such curve was filed as active; the % refers to the signal ratio). In short, it runs like this: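 Agonist mode reporter screen: HepG2 cells with ARE-controlled beta-lactamase are incubated with test compounds for 16 h at 37 C, and beta-lactamase activity is measured as fluorescence of cleaved B/G FRET substrate.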
Assay [6] in a line: qHTS assay for small molecule agonists of the antioxidant response element (ARE) signaling pathway - cell viability counter screen (AID 743203; calls by dose curve; also: nearly all actives have a fitted effect of over 55% in size). In short, it runs like this:
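CellSensor ARE-bla HepG2 cells, 2,000 per well, rested 5 hrs at 37C/5% CO2, then exposed to compound in DMSO for 16 hrs; viability read as CellTiter-Glo luminescence after 30 min at room temperature, in the reporter wells.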

Assay [7] is described as follows: qHTS assay for small molecule activators of the heat shock response signaling pathway - cell viability counter screen (AID 743209). Also: nearly all actives have a fitted effect of over 50% in size. In a few lines:
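CellSensor HSE-bla HeLa cells, plated overnight at 37 C/5% CO2, were exposed to compounds in DMSO for 5 h at 37 C. Viability was then read in the same wells by CellTiter-Glo luminescence after 30 min at room temperature.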

Assay [8] in a line: qHTS assay for small molecule activators of the heat shock response signaling pathway (AID 743210; active = well fitted activation curve with a large enough effect in the signal ratio in the repeat runs, with a control signal flat, not every such curve was filed as active; the % refers to the signal ratio;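 also: HeLa cells with beta-lactamase reporter driven by heat shock elements; series mostly up to about 63 µM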). In short, it runs like this: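 Quantitative high-throughput format using an engineered HeLa line in which heat shock response elements drive beta-lactamase; after 5 h with compound, cells received a B/G FRET substrate and fluorescence was read.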
The target of assay [9] is Peroxisome proliferator-activated receptor delta (Homo sapiens) (UniProt Q03181). As to the kind of experiment: qHTS assay to identify small molecule agonists of the peroxisome proliferator-activated receptor delta (PPARd) signaling pathway (AID 743212; calls by dose curve). In short, it runs like this:
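Quantitative high-throughput agonist screen in a HEK293H beta-lactamase reporter line under UAS control. Compounds in DMSO, at 37 C. Fluorescence read after 2 h with FRET substrate at room temperature.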

Assay [10] can be described thus: qHTS assay to identify small molecule antagonists of the peroxisome proliferator-activated receptor delta (PPARd) signaling pathway - cell viability counter screen (AID 743213). Also: nearly all actives have a fitted effect of over 50% in size. Also: potency is read from the fitted curve at half-maximal effect. In a few lines: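 Luminescence from CellTiter-Glo, added after the bla read and incubated 30 min at room temperature, gives viability of HEK293H PPARd-bla cells exposed to compounds for 17 h at 37 C with 300 nM L165041.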

The target of assay [11] is Peroxisome proliferator-activated receptor delta (Homo sapiens) (UniProt Q03181). As to the kind of experiment: qHTS assay to identify small molecule antagonists of the peroxisome proliferator-activated receptor delta (PPARd) signaling pathway (AID 743215; active = well fitted inhibition curve with a large enough effect in the signal ratio in the repeat runs, not every such curve was filed as active; the % refers to the signal ratio;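 also: cells stimulated with agonist L165041 at 300 nM final during compound exposure; series mostly up to about 62 µM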). In short, it runs like this: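 PPARd UAS-bla HEK293H cells were pre-incubated 5 h at 37 C, then given test compounds in DMSO plus agonist L165041 (300 nM final). After 17 h at 37 C, beta-lactamase FRET substrate was added; fluorescence read after 2 h at room temperature.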

Assay [12] is described as follows: qHTS assay to identify small molecule agonists of the farnesoid-X-receptor (FXR) signaling pathway - cell viability counter screen (AID 743218). Also: nearly all actives have a fitted effect of over 45% in size. Also: potency is read from the fitted curve at half-maximal effect. In short, it runs like this: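 FXR-UAS-bla HEK 293T cells, plated 5 h at 37 C, were exposed to compounds for 16 h at 37 C. CellTiter-Glo was then added to the same wells as the bla readout; luminescence read after 30 min at room temperature.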

A short description of assay [13]: qHTS assay to identify small molecule antagonists of the farnesoid-X-receptor (FXR) signaling pathway - cell viability counter screen (AID 743221; active = well fitted cell-killing curve with a large enough effect in the repeat runs, not every such curve was filed as active; also: nearly all actives have a fitted effect of over 50% in size; also: potency is read from the fitted curve at half-maximal effect). In short, it runs like this: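 CellTiter-Glo, 30 min RT, luminescence; same wells as the LiveBLAzer FRET read. Cells: FXR-UAS-bla HEK 293T. Treatment: compound with chenodeoxycholic acid 50 uM final, 16 h at 37 C.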

In assay [14] the target is Vitamin D3 receptor (Homo sapiens) (UniProt P11473). Kind of assay: qHTS assay to identify small molecule agonists of the vitamin D receptor (VDR) signaling pathway (AID 743222; calls by dose curve). In a few lines: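 VDR-bla cells were plated 4 h at 37C/5% CO2, then exposed to compounds in DMSO for 16 h. After LiveBLAzer B/G FRET substrate addition and 2 h at room temperature, beta-lactamase reporter fluorescence was read.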

Assay [15] has the same target. Kind of assay: qHTS assay to identify small molecule antagonists of the vitamin D receptor (VDR) signaling pathway (AID 743223; active = well fitted inhibition curve with a large enough effect in the signal ratio in the repeat runs, not every such curve was filed as active; the % refers to the signal ratio). In a few lines: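 After VDR-bla cells are plated and left 4 h at 37C, DMSO-dissolved compounds and 3 nM (final) calcitriol agonist are added. Incubation continues 16 h at 37C; FRET beta-lactamase substrate then develops 2 h at room temperature.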

The nature of assay [16]: qHTS assay to identify small molecule agonists of the peroxisome proliferator-activated receptor delta (PPARd) signaling pathway - cell viability counter screen (AID 743211). Also: nearly all actives have a fitted effect of over 55% in size. Also: potency is read from the fitted curve at half-maximal effect. In short, it runs like this: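 Multiplexed format: after the 2 h room-temperature LiveBLAzer B/G FRET step, CellTiter-Glo was added to the same wells. Luminescence after 30 min gave cell viability; compound exposure was 17 h at 37C.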

Assay [17] concerns the target Bile acid receptor (Homo sapiens) (UniProt Q96RI1). As to the kind of experiment: qHTS assay to identify small molecule antagonists of the farnesoid-X-receptor (FXR) signaling pathway (AID 743217; active = well fitted inhibition curve with a large enough effect in the signal ratio in the repeat runs, not every such curve was filed as active; the % refers to the signal ratio). In short, it runs like this: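 FXR-UAS-bla HEK 293T cells pre-incubated 5 h at 37 °C, then exposed to compounds with chenodeoxycholic acid (50 uM final) for 16 h at 37 °C. Beta-lactamase reporter read by LiveBLAzer B/G FRET substrate fluorescence after 2 h at room temperature.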

The target is the same in assay [18]. As to the kind of experiment: qHTS assay to identify small molecule agonists of the farnesoid-X-receptor (FXR) signaling pathway (AID 743220; active = well fitted activation curve with a large enough effect in the signal ratio in the repeat runs, not every such curve was filed as active; the % refers to the signal ratio). In a few lines:
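Beta-lactamase reporter under UAS control in GeneBLAzer FXR HEK 293T cells (5000/well) measured with LiveBLAzer FRET substrate after 2 h at room temperature. Compound exposure lasted 16 h at 37C.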

In assay [19] the target is Peroxisome proliferator-activated receptor gamma (Homo sapiens) (UniProt P37231). As to the kind of experiment: qHTS assay to identify small molecule agonists of the peroxisome proliferator-activated receptor gamma (PPARg) signaling pathway (AID 743094; active = well fitted activation curve with a large enough effect in the signal ratio in the repeat runs, not every such curve was filed as active; the % refers to the signal ratio). In short, it runs like this: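 GeneBLAzer PPARg UAS-bla HEK293H cells carrying a stably integrated beta-lactamase reporter were pre-incubated 5 h at 37C, then exposed to compounds in DMSO for 17 h at 37C; LiveBLAzer B/G FRET substrate was added for 1 h at room temperature and fluorescence read.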

Assay [20] has as its target Aryl hydrocarbon receptor (Homo sapiens) (UniProt P35869). As to the kind of experiment: qHTS assay to identify small molecule that activate the aryl hydrocarbon receptor (AhR) signaling pathway (AID 743085).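 Also: HG2L7.5c1 human HepG2 liver cells with stably integrated DRE-driven firefly reporter; series mostly up to about 70 µM; nearly all actives have a fitted effect of over 15% in size.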 In a few lines: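 Reporter assay in engineered HepG2 line HG2L7.5c1, whose plasmid carries twenty dioxin responsive elements upstream of firefly luciferase. Treatment lasted 24 h at 37C; ONE-Glo luminescence gauged induction.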

Sequence of Peroxisome proliferator-activated receptor gamma (Homo sapiens) (P37231 whole entry, looked up): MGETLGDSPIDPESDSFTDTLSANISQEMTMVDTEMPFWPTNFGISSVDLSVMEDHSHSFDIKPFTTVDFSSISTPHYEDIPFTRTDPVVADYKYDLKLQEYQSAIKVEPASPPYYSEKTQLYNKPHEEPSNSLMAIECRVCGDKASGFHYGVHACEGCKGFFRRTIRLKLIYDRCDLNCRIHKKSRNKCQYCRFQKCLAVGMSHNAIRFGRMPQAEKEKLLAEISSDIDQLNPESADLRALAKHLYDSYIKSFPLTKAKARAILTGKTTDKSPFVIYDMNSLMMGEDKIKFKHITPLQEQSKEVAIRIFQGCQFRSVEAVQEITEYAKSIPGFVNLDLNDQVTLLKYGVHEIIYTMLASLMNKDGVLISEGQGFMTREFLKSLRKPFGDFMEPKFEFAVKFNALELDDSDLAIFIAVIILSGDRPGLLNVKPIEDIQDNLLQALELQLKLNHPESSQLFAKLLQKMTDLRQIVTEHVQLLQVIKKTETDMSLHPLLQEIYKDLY
Sequence of Peroxisome proliferator-activated receptor delta (Homo sapiens) (Q03181 whole entry, looked up): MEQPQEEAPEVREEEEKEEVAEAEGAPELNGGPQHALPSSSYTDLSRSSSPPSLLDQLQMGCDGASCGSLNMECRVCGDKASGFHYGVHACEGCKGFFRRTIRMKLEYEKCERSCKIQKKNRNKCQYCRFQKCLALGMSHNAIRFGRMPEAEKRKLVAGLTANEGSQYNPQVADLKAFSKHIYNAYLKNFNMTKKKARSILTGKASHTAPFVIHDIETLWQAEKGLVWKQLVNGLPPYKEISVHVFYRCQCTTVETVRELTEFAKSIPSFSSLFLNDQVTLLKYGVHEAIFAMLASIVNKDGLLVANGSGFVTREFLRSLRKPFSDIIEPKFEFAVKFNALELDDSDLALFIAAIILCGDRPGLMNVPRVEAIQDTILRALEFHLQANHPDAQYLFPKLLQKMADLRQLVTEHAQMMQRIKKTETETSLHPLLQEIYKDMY
Sequence of Vitamin D3 receptor (Homo sapiens) (P11473 whole entry, looked up): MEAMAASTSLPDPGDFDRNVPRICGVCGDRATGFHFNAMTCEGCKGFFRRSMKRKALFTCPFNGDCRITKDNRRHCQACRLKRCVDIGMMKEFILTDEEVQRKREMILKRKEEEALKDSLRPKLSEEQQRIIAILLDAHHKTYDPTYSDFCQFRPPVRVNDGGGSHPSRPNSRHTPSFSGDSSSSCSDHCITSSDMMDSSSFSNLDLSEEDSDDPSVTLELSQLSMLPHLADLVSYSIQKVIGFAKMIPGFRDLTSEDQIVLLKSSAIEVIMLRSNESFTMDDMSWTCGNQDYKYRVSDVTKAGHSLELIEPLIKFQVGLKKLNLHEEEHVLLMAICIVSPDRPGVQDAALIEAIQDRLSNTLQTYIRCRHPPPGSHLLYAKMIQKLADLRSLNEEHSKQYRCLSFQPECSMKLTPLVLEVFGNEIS
Sequence of Bile acid receptor (Homo sapiens) (Q96RI1 whole entry, looked up): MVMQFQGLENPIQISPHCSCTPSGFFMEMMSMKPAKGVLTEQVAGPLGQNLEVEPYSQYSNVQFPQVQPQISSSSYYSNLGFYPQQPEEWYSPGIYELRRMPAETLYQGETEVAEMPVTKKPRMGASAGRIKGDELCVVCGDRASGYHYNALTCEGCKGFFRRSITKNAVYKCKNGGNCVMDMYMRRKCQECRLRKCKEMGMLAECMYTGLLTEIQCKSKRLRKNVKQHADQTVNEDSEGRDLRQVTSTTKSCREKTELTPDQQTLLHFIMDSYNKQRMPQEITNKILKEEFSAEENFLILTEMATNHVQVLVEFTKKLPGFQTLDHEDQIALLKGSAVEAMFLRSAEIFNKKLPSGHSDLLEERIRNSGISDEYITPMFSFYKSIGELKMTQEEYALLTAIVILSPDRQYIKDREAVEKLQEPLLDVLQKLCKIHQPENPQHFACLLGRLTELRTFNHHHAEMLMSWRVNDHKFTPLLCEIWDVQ
Sequence of Aryl hydrocarbon receptor (Homo sapiens) (P35869 whole entry, looked up): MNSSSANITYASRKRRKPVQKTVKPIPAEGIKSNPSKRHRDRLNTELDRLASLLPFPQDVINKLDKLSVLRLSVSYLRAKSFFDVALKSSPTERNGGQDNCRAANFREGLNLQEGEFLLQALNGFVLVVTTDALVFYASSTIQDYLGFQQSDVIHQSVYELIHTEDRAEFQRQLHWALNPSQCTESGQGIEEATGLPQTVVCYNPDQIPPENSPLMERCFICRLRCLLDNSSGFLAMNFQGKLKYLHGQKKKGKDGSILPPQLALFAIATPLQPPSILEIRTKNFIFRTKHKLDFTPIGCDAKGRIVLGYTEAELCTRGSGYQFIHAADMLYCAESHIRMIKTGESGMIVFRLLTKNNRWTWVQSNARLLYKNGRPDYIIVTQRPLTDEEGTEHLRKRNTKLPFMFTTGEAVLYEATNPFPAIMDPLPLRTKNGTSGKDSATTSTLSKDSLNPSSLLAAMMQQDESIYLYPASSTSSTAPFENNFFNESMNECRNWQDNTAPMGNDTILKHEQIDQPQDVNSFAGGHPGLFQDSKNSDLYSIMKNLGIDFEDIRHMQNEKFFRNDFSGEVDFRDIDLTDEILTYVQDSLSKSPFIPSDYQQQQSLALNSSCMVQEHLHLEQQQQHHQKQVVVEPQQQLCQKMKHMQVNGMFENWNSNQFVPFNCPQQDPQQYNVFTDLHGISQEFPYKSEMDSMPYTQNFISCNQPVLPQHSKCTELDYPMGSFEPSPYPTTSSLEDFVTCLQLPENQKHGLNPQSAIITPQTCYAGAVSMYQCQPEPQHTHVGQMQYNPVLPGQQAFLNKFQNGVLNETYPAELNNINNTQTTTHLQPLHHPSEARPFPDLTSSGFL

Consider `O=[N+]([O-])O[C@H]1CO[C@H]2[C@@H]1OC[C@H]2O[N+](=O)[O-]`, for which the Potency result in assay [1], in assay [2], in assay [3], in assay [4], in assay [5] and in [6] was “inactive” in each case. Further, the Potency result in [7], in assay [8], in assay [10], in assay [11], in assay [12] and in [13] was “inactive” throughout. Also, the Potency entry in assay [15] is “inactive”. Besides, the outcome in assay [9] and in [14] was inactive.

In the case of `C=CCN1C[C@H](C)N([C@H](c2ccc(C(=O)N(CC)CC)cc2)c2cccc(OC)c2)C[C@H]1C`, the Potency entry in [1], in [2], in [3], in assay [4], in [6] and in assay [7] was “inactive” in each case. In addition, the Potency result in assay [8], in assay [10], in [11], in assay [12] and in [13] was “inactive” in each case. In addition, the result in [9] and in [14] was inactive.

As to `CCOc1cccc(C2(N3CCN(c4ccccc4)CC3)CCC(C)CC2)c1` (stereo not drawn), the Potency result in assay [1], in assay [3], in assay [4], in assay [5], in [7] and in [16] was “inactive” each time. Moreover, the Potency entry in assay [10], in assay [11], in [12] and in assay [15] was “inactive” throughout. Moreover, the call in assay [9] and in assay [14] was inactive.

On to `CC(=O)OC(c1ccccc1)C(Cl)(Cl)Cl` (stereo not drawn), for which the Potency result in assay [1], in [4], in assay [5], in assay [6], in [7] and in [10] was “inactive” each time. The Potency result in assay [11], in [17], in assay [12] and in assay [13] was “inactive” each time. In addition, the call in assay [9], in assay [18] and in assay [14] was inactive.

Consider `CN1C(=O)CN=C(c2ccccc2)c2cc([N+](=O)[O-])ccc21`, for which the Potency result in assay [2], in [19], in assay [3], in assay [4], in assay [5] and in assay [8] was “inactive” each time. Besides, the Potency entry in [10], in assay [11], in assay [12] and in [13] was “inactive” throughout. For the same molecule, in assay [9], the molecule was classed as inactive.

Regarding `CCCSP(=S)(OCC)Oc1ccc(SC)cc1` (stereo not drawn), the Potency result in assay [1], in assay [19], in assay [3], in [4], in [7] and in assay [10] was “inactive” throughout. Besides, the Potency result in [12], in assay [13] and in assay [15] was “inactive” each time. Besides, the molecule was called inactive in assay [9], in [18] and in assay [14].

On to `O=[N+]([O-])/C=C/c1ccccc1`, for which the Potency in [1] was 31.1 µM (active) and 54.5 µM (active); in assay [4], 31.4 µM (active) and 24.5 µM (active); in assay [16], 14 µM (active) and 17.4 µM (active); in assay [10], 44.4 µM (active); in [12], 19.8 µM (active) and 15.5 µM (active); in assay [13], 19.8 µM (active) and 38.9 µM (active). The Potency entry in assay [2], in assay [7] and in [15] was “inactive” each time. In addition, the molecule was called inactive in assay [18] and in [14].

For `CNC(=O)Oc1cccc(N=CN(C)C)c1`, the Potency result in assay [1], in [2], in assay [4], in assay [6], in assay [7] and in assay [16] was “inactive” in each case. For the same molecule, the Potency result in assay [11], in assay [12], in assay [13] and in [15] was “inactive” each time. Further, the molecule was called inactive in [9] and in assay [14].

As for `CC(C)(C)NCC(O)c1cc(Cl)c(N)c(C(F)(F)F)c1` (stereo not drawn), the Potency result in assay [20], in assay [19], in [3], in assay [4], in assay [6] and in [8] was “inactive” each time. Further, the Potency entry in assay [16], in assay [10], in assay [11], in [12] and in [13] was “inactive” throughout. Further, the molecule was classed as inactive in assay [9] and in [14].

As for `FC(Cl)(Cl)C(F)(Cl)Cl`, the Potency entry in [1], in [2], in [4], in [6], in assay [8] and in assay [16] was “inactive” each time. Besides, the Potency result in [10], in assay [12], in assay [13] and in assay [15] was “inactive” each time. The outcome in [14] was inactive.

These data come from PubChem BioAssay (Tox21).
